Test results: PubChem BioAssay

assay: probe aXIP binding to arrayed compounds – biochemical, NeuroSMM set, 635/667 nm fluorescence, primary screen (AID 1119); settings: small-molecule microarray, higher = more signal, called active from +8 up or from −8 down;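 further: probe is the protein aXip251-270 applied at 1 µg/mL to compound-printed slides; binding of probe to printed compounds measured as 667 nm fluorescence plus signal to noise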

Composite Z-score, inactive:
CC(C)N1CC=CC23O[C@@H]4C=CCOC(=O)[C@@H]4[C@H]2C(=O)N(CCCCCO)[C@@H]3C1=O (stereo not given in full) -0.194
[N-]=[N+]=Nc1ccccc1C[C@@]1(C(=O)N2CCCCC2)N=C(c2ccc(OCCCO)cc2)O[C@@H]1c1ccccc1 0.219
OCC1C=C(/C=C/c2ccccc2)CN1Cc1ccccc1Br (stereo not given) 0.466
C=CC[C@@]1(C(=O)N2CCCCC2)N=C(c2ccc(OCCCO)cc2)O[C@@H]1c1ccccc1N=[N+]=[N-] -0.797
CO[C@H]1O[C@H](CO)[C@@H](OC(=O)Nc2ccc(Oc3ccccc3)cc2)[C@H](OC(=O)Nc2ccc3c(c2)OCO3)[C@@H]1OC(=O)Nc1ccc2c(c1)OCO2 1.29
COCCOC(=O)N1C(=O)[C@@]2(c3ccccc31)[C@H](C(=O)N1CCc3cc(OC)c(OC)cc3C1)[C@H]1C(=O)O[C@H](c3ccccc3)[C@H](c3ccccc3)N1[C@@H]2c1ccc(O)cc1 0.27
CCCCC(=C=CC[C@@H](O)c1cccc(OCCO)c1)C[C@@H](O)c1ccccn1 0.216
CCOC(=O)C[C@H]1[C@H](OC(=O)c2cc3ccccc3oc2=O)[C@@H](NC(=O)CC(C)C)c2cc(OCCCO)ccc2N1C(=O)c1ccccc1 -0.081
CC(C)(C)OC(=O)CC[C@@]1(C(=O)N2CCCCC2)N=C(c2ccc(OCCCO)cc2)O[C@@H]1c1ccccc1 -0.317
Cc1ccc(S(=O)(=O)N2C[C@@H](C(=O)O)[C@H](Sc3ccccc3)C[C@H]2c2ccccc2)cc1 -0.202
O=C1[C@H]2C=C(Br)[C@H](C[C@@H]2OCCCCCCO)[C@@]12CO2 0.926
COc1ccc(C(=O)Nc2cccc(CN3C(=O)[C@]4(O[C@H](CCn5cc(CCO)nn5)[C@@H]([Si](C)(C)c5ccc(OC)cc5)[C@@H]4C)c4ccccc43)c2)cc1 0.165
C=C[C@H](C)[C@@H](OC(=O)Nc1ccc(SC)cc1)c1ccc(O)c2ccccc12 -0.552
COCCOC(=O)N1C(=O)[C@@]2(c3cc(C#CC4(O)CCCCCC4)ccc31)[C@H](C(=O)Nc1nc3ccccc3s1)[C@H]1C(=O)O[C@H](c3ccccc3)[C@H](c3ccccc3)N1[C@@H]2c1ccccc1OCCO -0.129
C=CCC(OC(C)=O)[C@@H]1[C@@H](N(Cc2ccc(-c3ccccc3)cc2)C(=O)Cc2ccc(F)cc2)c2cc(OCCCO)ccc2N1C(=O)c1ccc2ccccc2c1 (stereo not given in full) -0.301
CN(C)CCCC[C@@H]1NC(=O)[C@H]2C[C@@H](C(=O)NCCCCCN)[C@@H](c3cccc(OCCO)c3)N2C1=O 0.522
C=CC[C@]1(C(=O)NCc2ccccc2)N=C(c2ccc(OCCCO)cc2)O[C@H]1c1ccccc1CN=[N+]=[N-] -0.451
O=C(CS)NCCCCCNC(=O)[C@@H]1C[C@@H]2C(=O)NCC(=O)N2[C@@H]1c1ccc(O)cc1 2
C=CCC(OC(C)=O)[C@@H]1[C@@H](N(Cc2ccc(-c3cccc(C(F)(F)F)c3)o2)C(=O)c2cccc3ccccc23)c2cc(OCCCO)ccc2N1C(=O)Cc1ccc2ccccc2c1 (stereo not given in full) 0.111
C=CCC(OC(C)=O)[C@@H]1[C@@H](N(Cc2ccc(-c3cccc(C(F)(F)F)c3)o2)C(=O)Cc2ccc(OC)cc2)c2cc(OCCCO)ccc2N1C(=O)c1ccc2ccccc2c1 (stereo not given in full) -0.616
CC(C)CN1C(=O)[C@@]2(c3ccc([N+](=O)[O-])cc3)CC(=O)N(C3CCCCC3)[C@@H]2c2ccc(CO)cc21 0.659
O=C1C2C=CC(C(O)C=Cc3ccc([N+](=O)[O-])cc3)N(n3cnnc3)C2C(=O)N1Cc1ccccc1 (stereo not given) 0.263
O=C1O[C@H](c2ccccc2)[C@H](c2ccccc2)N2[C@H]1[C@@H](C(=O)NC[C@H](O)c1ccccc1)[C@]1(C(=O)Nc3ccc(C#CC4=CCCCC4)cc31)[C@H]2c1ccccc1OCCO 0.0371
O=C1NC(=O)C2C1C=CC(C(O)c1ccc(I)cc1)N2Nc1ccc(Cl)cc1Cl (stereo not given) -0.234
CC(C)CCC[C@@H](C)[C@H]1CC[C@@]2(C)C3=C(CC[C@]12C)[C@@]1(C)CC[C@H](OC(=O)c2ccc(C(F)(F)F)nc2)C(C)(C)C1CC3 (stereo not given in full) -0.0967
